The source made the active and inactive calls. Rule for the calls: active = hit-call score of the fitted dose curve at least 0.9, where 1 is the maximum; inactive = score below 0.9.
Assay: IUF_NPC2-5_cell_number_120hr: Cell Number Assessment at 120 hours in the Leibniz Research Institute for Environmental Medicine (IUF) Neural Progenitor Cell Migration and Differentiation Assay (NPC2-5) (AID 2284308);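 note: count of Hoechst-stained nuclei in migration zone around plated human neural progenitor spheres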
Method in brief: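 hNPC spheres, one per well, PDL/laminin, N2 medium, 37C, 5% CO2. Dosing day 0 → half-medium change with fresh compound day 3 → fix 120 h. Readout: Hoechst+ nuclei count, migration area; 7 concentrations plus solvent control.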

**Q.** With `CCNC(=O)NC(=O)C(C#N)=NOC` as the compound, how does the outcome read?
**A.** The outcome was “inactive”.

**Q.** Which outcome does the source give for `CS(=O)(=O)c1ccc(C(=O)C2C(=O)CCCC2=O)c([N+](=O)[O-])c1` here?
**A.** The outcome was “inactive”.

**Q.** Which outcome does the source give for `CC1(C)C(C=C(Cl)Cl)C1C(=O)OC(C#N)c1cccc(Oc2ccccc2)c1` (stereo unspecified) here?
**A.** Its outcome is “inactive”.

**Q.** With `COC(=O)N(C(=O)N1CO[C@@]2(C(=O)OC)Cc3cc(Cl)ccc3C2=N1)c1ccc(OC(F)(F)F)cc1` as the compound, how does the outcome read?
**A.** Its outcome is “inactive”.

**Q.** Which outcome does the source give for `O=C(Nc1ccccc1-c1ccc(Cl)cc1)c1cccnc1Cl` here?
**A.** Its outcome is “inactive”.

**Q.** With `N#CN=C1SCCN1Cc1ccc(Cl)nc1` as the compound, how does the outcome read?
**A.** The outcome was “inactive”.

**Q.** For `COP(=S)(OC)SCn1nnc2ccccc2c1=O`, which outcome is on record?
**A.** The outcome was “inactive”.

**Q.** Which outcome does the source give for `C=C(C)CN(CC)c1c([N+](=O)[O-])cc(C(F)(F)F)cc1[N+](=O)[O-]` here?
**A.** Its outcome is “inactive”.

**Q.** Which outcome does the source give for `CS(=O)(=O)c1cc(C(F)(F)F)ccc1C(=O)c1cnoc1C1CC1` here?
**A.** The outcome was “inactive”.

**Q.** For `CO/N=C(/C1=NOCCO1)c1ccccc1Oc1ncnc(Oc2ccccc2Cl)c1F`, which outcome is on record?
**A.** The outcome was “inactive”.

**Q.** With `CCOP(=O)(OCC)Oc1nc(Cl)c(Cl)cc1Cl` as the compound, how does the outcome read?
**A.** Its outcome is “inactive”.

**Q.** With `CNC(=O)Oc1cccc2ccccc12` as the compound, how does the outcome read?
**A.** Its outcome is “inactive”.

**Q.** For `CCSC(=O)N1CCCCCC1`, which outcome is on record?
**A.** Its outcome is “inactive”.

**Q.** For `CC(C)(C)C(=O)C(Oc1ccc(Cl)cc1)n1cncn1` (stereo unspecified), which outcome is on record?
**A.** Its outcome is “inactive”.

**Q.** For `CN/C(=N\[N+](=O)[O-])NCc1cnc(Cl)s1`, which outcome is on record?
**A.** The outcome was “inactive”.

**Q.** For `Cc1c(COC(=O)[C@@H]2[C@H](/C=C(\Cl)C(F)(F)F)C2(C)C)cccc1-c1ccccc1`, which outcome is on record?
**A.** Its outcome is “inactive”.
